Here are results for 34 targets from the supplement of paper PMC4188521.

Compound in the test: CCc1cnn2c(NCc3ccc[n+]([O-])c3)cc(N3CCCC[C@H]3CCO)nc12 [dinaciclib]
The experiment in a line: cell viability remaining relative to DMSO control; higher = less cytotoxic (more viable cells). Conditions: 100 nM; 24 h. The gist of the method: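 Cell lines from solid tumours, sourced from commercial cell banks, were treated with 100 nM of the test compound for 24 hr at a final DMSO level of ≤0.2%. ATP luminescence was measured with the CellTiter-Glo assay according to the manufacturer's instructions. Remaining viability is the ratio of light units in treated wells to those in DMSO-treated control wells, expressed as a percentage of the DMSO control. Each value is the mean of 2–6 plates, each with triplicate wells.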
For KURAMOCHI, the cell viability remaining is 121%. Then NCI-H1395, with 36%; and MDAMB175VII, with 36%. Then SKNFI, with 24.1%; and OV56, with 59.1%.

In the case of ESS1, the cell viability remaining is 73.5%. In the case of MIAPACA2, the cell viability remaining was found to be 41.2%.

FADU: the cell viability remaining is 31.8%. Then COV362, with 81%.

On to NCI-H322, for which the cell viability remaining stood at 69.1%. To U87MG belongs 63%; to UACC62, 57.1%. Then LOVO, with 88.9%; and HEC1A, with 49%. As for H1793, the cell viability remaining is 91.3%.

As to CAKI1, the cell viability remaining was determined as 63.5%. As to COLO684, the cell viability remaining is 85.6%. On to CHL1, for which the cell viability remaining was determined as 3.1%. Consider SKMEL28, for which the cell viability remaining turned out to be 56.2%.

As to CORL23, the cell viability remaining was found to be 62.8%. As to SKMES1, the cell viability remaining is 53.9%. For the target H226, the cell viability remaining worked out at 56.1%. On to OE19, for which the cell viability remaining was determined as 77.7%. Then COV434, with 7.7%. Then MFE296, with 47.4%; and HT1080, with 88.8%; and COLO201, with 67.8%. On to VCAP, for which the cell viability remaining worked out at 37.8%. For the target RPMI7951, the cell viability remaining was 45.3%. As for SAOS2, the cell viability remaining was 32.2%. Then HCC1500, with 46.2%.

Take HS852T: the cell viability remaining is 54.3%. To H1792 belongs 60.9%; to CAL120, 76.8%.
